Source: PubChem BioAssay (Tox21)
Results filed as inconclusive are left out. A call without a number means that no potency is given here. Calls of active or inactive are those of the source. Unless noted, the call rests on the fitted dose curve; in most records, active means well fitted curve in the direction sought with a large enough effect in the repeat runs; inconclusive means weak or mixed curves; inactive means no such curve, though single readings can be large; an effect the other way counts as inactive or inconclusive.

Experiments:
[1] = qHTS assay to identify small molecule agonists of the androgen receptor (AR) signaling pathway in the presence of an antagonist - cell viability counter screen (AID 1259379); further: nearly all actives have a fitted effect of over 25% in size; further: potency means the concentration at half of the fitted maximal effect
Procedure, shortened: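 Cells: MDA-kb2 (MMTV-luc, AR and GR elements), 3,000/well, 5 hr settle. Added: nilutamide 3.0uM final, then compounds (15 conc.). Incubation: 16 hr, 37C, no CO2. Read-out: CellTiter-Fluor, 1 hr, fluorescence.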

[2] = qHTS assay to identify small molecule agonists of the estrogen receptor beta (ER-beta) signaling pathway - cell viability counter screen (AID 1259380); further: nearly all actives have a fitted effect of over 30% in size; further: potency means the concentration at half of the fitted maximal effect
Procedure, shortened: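 HEK293T ER-beta-UAS-bla; 2% CS-FBS; 6 hr pre-plate, 16 hr cpd at 37C/5% CO2; LiveBLAzer read first, then CellTiter-Glo 30 min RT, luminescence.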

[3] = qHTS assay to identify small molecule antagonists of the estrogen receptor beta (ER-beta) signaling pathway - cell viability counter screen (AID 1259382); further: series mostly up to about 92 µM; nearly all actives have a fitted effect of over 55% in size
Procedure, shortened: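 Cells: ER-beta-UAS-bla HEK293T, 2,000/well, 2% CS-FBS, 6 hr settle. Cpd + E2 (1nM final), 16 hr, 37C/5% CO2. Bla FRET substrate 2 hr RT, then CellTiter-Glo 30 min RT, luminescence.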

[4] = molecular target: Estrogen receptor (Homo sapiens) (UniProt P03372); experiment: qHTS assay to identify small molecule agonists of the estrogen receptor alpha (ER-alpha) signaling pathway in the presence of an antagonist (AID 1259383; calls by dose curve; further: top concentration of the series differs between compounds; nearly all actives have a fitted effect of over 15% in size)
Sequence of Estrogen receptor (Homo sapiens) (P03372 whole entry, looked up): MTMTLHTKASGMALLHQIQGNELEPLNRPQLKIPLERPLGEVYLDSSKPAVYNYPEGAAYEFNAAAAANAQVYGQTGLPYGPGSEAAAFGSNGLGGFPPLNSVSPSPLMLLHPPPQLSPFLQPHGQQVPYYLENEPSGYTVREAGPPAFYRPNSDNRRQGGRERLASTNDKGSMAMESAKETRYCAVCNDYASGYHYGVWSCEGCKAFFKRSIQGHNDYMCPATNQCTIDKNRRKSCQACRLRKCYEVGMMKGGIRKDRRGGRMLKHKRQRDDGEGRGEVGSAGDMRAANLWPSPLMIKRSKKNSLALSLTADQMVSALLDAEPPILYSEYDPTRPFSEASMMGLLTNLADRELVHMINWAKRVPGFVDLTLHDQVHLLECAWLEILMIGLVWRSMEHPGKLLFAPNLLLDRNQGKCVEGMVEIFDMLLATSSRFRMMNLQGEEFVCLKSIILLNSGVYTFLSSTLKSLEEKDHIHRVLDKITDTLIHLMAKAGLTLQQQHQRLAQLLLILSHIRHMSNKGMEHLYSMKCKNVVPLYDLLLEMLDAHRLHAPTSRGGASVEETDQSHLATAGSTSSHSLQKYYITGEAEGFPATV
Procedure, shortened: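 VM7Luc4E2, endog. ER-alpha + 4×ERE-luc; charcoal-stripped FBS, phenol red-free, 5 d; 24hr plating; +10.0nM ICI-182,780 (final); cpds 15 conc, 22hr, 37C/5% CO2; ONE-Glo luminescence.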

[5] = molecular target: Estrogen receptor beta (Homo sapiens) (UniProt Q92731); experiment: qHTS assay to identify small molecule agonists of the estrogen receptor beta (ER-beta) signaling pathway (AID 1259377; active means well fitted activation curve with a large enough effect in the signal ratio in the repeat runs, not every such curve was filed as active; the % refers to the signal ratio)
Sequence of Estrogen receptor beta (Homo sapiens) (Q92731 whole entry, looked up): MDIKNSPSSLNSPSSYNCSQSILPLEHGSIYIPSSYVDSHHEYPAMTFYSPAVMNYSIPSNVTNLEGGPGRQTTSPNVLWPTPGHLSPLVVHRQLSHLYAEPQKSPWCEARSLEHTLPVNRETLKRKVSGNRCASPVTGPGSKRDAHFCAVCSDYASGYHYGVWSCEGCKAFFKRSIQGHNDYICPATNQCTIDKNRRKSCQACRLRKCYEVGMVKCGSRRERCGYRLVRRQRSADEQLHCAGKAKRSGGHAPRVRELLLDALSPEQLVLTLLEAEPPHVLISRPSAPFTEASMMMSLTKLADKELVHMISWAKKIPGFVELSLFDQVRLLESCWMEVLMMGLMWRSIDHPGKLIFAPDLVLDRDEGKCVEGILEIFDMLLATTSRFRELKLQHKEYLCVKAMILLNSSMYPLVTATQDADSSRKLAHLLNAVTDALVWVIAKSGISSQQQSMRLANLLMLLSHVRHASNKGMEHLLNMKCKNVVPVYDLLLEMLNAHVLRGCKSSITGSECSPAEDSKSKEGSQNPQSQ
Procedure, shortened: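 Reporter cells (HEK293T, ER-beta-UAS-bla) receive compounds or DMSO after a 6 hr pre-incubation. They then incubate 16 hr at 37C/5% CO2, and fluorescence from LiveBLAzer B/G substrate is measured after 2 hours at room temperature.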

[6] = molecular target: Estrogen receptor beta (Homo sapiens) (UniProt Q92731); experiment: qHTS assay to identify small molecule antagonists of the estrogen receptor beta (ER-beta) signaling pathway (AID 1259378; active means well fitted inhibition curve with a large enough effect in the signal ratio in the repeat runs, not every such curve was filed as active; the % refers to the signal ratio; further: potency means the concentration at half of the fitted maximal effect)
Procedure, shortened: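 ER-beta-UAS-bla HEK293T cells in 2% charcoal-stripped FBS medium treated with compound plus 1nM final 17-beta-estradiol for 16 hr at 37C. Beta-lactamase reporter read by FRET substrate fluorescence after 2 hours at room temperature.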

[7] = molecular target: Thyrotropin receptor (Homo sapiens) (UniProt P16473); experiment: qHTS assay to identify small molecule antagonists of the thyroid stimulating hormone receptor (TSHR) signaling pathway (AID 1259385; calls by dose curve; further: nearly all actives have a fitted effect of over 20% in size)
Sequence of Thyrotropin receptor (Homo sapiens) (P16473 whole entry, looked up): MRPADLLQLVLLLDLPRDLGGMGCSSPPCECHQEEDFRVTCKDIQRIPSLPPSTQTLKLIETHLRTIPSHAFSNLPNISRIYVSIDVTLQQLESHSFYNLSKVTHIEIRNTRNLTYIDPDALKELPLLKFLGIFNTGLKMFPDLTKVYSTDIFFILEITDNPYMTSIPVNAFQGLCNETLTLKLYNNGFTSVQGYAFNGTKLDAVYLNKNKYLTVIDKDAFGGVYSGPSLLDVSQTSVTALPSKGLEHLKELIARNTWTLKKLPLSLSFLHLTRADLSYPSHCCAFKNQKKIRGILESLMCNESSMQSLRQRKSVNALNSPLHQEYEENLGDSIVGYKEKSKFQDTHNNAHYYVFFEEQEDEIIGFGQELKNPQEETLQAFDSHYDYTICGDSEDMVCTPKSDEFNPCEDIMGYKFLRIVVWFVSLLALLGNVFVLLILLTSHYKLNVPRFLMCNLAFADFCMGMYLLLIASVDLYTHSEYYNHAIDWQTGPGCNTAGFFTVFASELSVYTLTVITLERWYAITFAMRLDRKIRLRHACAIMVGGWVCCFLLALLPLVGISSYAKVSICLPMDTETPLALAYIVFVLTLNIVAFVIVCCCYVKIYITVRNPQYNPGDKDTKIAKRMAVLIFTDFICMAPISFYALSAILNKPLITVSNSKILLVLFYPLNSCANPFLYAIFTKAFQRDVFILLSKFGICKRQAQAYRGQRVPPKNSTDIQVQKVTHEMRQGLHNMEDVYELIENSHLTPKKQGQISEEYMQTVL
Procedure, shortened: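 TSHR-HEK293 cells (800/well) plated 18 h, then compounds with Ro20-1724 and TSH at 1.5 ng/mL final, 30 min at room temperature. cAMP quantified by HTRF (cAMP-d2/anti-cAMP-cryptate, 1 h); 15 concentrations in triplicate.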

[8] = qHTS assay to identify small molecule agonists or antagonists of the thyroid stimulating hormone receptor (TSHR) signaling pathway - wild type cell line counter screen (AID 1259384; calls by dose curve)
Procedure, shortened: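 Wild-type Hek293 cells, 800/well, 18 h at 37C, then compound with Ro20-1724 for 30 min RT. cAMP by HTRF (cAMP-d2/anti-cAMP cryptate), 1 h RT, fluorescence read. 15 concentrations, triplicates.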

[9] = molecular target: Androgen receptor (Homo sapiens) (UniProt P10275); experiment: qHTS assay to identify small molecule agonists of the androgen receptor (AR) signaling pathway in the presence of an antagonist (AID 1259381; calls by dose curve; further: nearly all actives have a fitted effect of over 15% in size; further: potency means the concentration at half of the fitted maximal effect)
Sequence of Androgen receptor (Homo sapiens) (P10275 whole entry, looked up): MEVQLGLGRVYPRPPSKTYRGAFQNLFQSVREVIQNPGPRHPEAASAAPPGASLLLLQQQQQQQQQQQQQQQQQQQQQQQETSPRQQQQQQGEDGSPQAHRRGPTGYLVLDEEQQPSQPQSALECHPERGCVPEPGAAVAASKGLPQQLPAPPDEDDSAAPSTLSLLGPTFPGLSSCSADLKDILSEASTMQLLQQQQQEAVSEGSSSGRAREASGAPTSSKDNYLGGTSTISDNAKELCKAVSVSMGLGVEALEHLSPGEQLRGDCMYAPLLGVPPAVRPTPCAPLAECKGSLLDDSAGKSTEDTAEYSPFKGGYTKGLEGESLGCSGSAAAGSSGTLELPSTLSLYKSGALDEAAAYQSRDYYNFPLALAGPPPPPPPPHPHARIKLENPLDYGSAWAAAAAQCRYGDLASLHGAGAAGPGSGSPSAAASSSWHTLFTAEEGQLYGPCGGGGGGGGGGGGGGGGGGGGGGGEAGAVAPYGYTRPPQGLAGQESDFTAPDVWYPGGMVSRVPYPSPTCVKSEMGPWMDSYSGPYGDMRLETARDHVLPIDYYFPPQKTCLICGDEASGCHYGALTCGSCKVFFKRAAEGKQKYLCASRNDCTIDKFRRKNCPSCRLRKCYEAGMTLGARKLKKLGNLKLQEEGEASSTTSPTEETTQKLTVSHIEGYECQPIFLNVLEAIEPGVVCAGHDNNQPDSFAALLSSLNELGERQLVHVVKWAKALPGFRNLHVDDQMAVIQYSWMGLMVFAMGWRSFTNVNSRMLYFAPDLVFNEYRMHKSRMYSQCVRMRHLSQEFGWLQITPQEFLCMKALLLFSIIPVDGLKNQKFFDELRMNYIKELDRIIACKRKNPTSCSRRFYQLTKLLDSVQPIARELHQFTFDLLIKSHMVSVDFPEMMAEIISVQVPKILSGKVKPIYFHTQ
Procedure, shortened: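 MDA-kb2 cells, 3,000/well, rested 5hr at 37C/0% CO2 → nilutamide 3.0uM final or buffer → compounds, 15 conc. → 16hr at 37C → ONE-Glo, 30min RT → luminescence.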

SMILES: NC1CCC(CC2CCC(N)CC2)CC1 (stereo unspecified)
- Potency [1]: 60.1 µM (active)
- Potency [2]: inactive
- Potency [3]: inactive
- Potency [4]: inactive

SMILES: O=C(N[C@H]1N=C(c2ccccc2F)c2cccc3c2N(CC3)C1=O)c1cc2ccccc2[nH]1
- Potency [5]: inactive
- Potency [6]: inactive
- Potency [1]: inactive
- Potency [3]: inactive
- Potency [7]: inactive

SMILES: c1ccc(Nc2ccc(Nc3ccccc3)cc2)cc1
- Potency [5]: inactive
- Potency [6]: 0.136 µM (active)
- Potency [1]: inactive
- Potency [3]: inactive
- Potency [7]: inactive

SMILES: O=C(Nc1ccc(F)cc1F)c1cccnc1Oc1cccc(C(F)(F)F)c1
- Potency [5]: inactive
- Potency [6]: inactive
- Potency [1]: inactive
- Potency [2]: inactive
- Potency [3]: inactive
- Potency [8]: inactive
- Potency [7]: inactive

SMILES: CCC1(CC)C(=O)N=C(O)NC1=O
- Potency [5]: inactive
- Potency [6]: inactive
- Potency [1]: inactive
- Potency [2]: inactive
- Potency [4]: inactive

SMILES: O.O.O.O=C([O-])[C@H]([O-])[C@@H]([O-])C(=O)[O-].O=C([O-])[C@H]([O-])[C@@H]([O-])C(=O)[O-].[K+].[K+].[Sb+3].[Sb+3]
- Potency [1]: 17.3 µM (active)
- Potency [2]: inactive
- Potency [3]: inactive
- Potency [4]: inactive

SMILES: CCOP(=O)(OCC)Oc1nc(Cl)c(Cl)cc1Cl
- Potency [1]: inactive
- Potency [2]: 8.58 µM (active)
- Potency [9]: inactive
- Potency [4]: inactive

SMILES: C[C@H]1[C@H](c2ccc(Cl)cc2)SC(=O)N1C(=O)NC1CCCCC1
- Potency [6]: inactive
- Potency [9]: inactive
- Potency [3]: inactive
- Potency [4]: inactive
- Potency [8]: inactive

SMILES: BrCCCBr
- Potency [1]: inactive
- Potency [2]: inactive
- Potency [9]: inactive
- Potency [3]: inactive
- Potency [8]: inactive
- Potency [7]: inactive

SMILES: CC#C[C@]1(O)CC[C@H]2[C@@H]3C[C@H](C)C4=CC(=O)CC[C@]4(C)[C@H]3CC[C@@]21C
- Potency [1]: inactive
- Potency [9]: 0.237 µM (active)
- Potency [3]: inactive
- Potency [4]: inactive
- Potency [8]: inactive
- Potency [7]: inactive

SMILES: CC(C)(C)c1ccc(OP(=O)(Oc2ccccc2)Oc2ccccc2)cc1
- Potency [5]: inactive
- Potency [1]: inactive

SMILES: CO/N=C(\C(=O)OC)c1ccccc1CO/N=C(\C)c1cccc(C(F)(F)F)c1
- Potency [1]: 12.2 µM (active)
- Potency [3]: inactive
- Potency [8]: inactive

SMILES: O=S1OCC2C(CO1)C1(Cl)C(Cl)=C(Cl)C2(Cl)C1(Cl)Cl (stereo unspecified)
- Potency [1]: inactive
- Potency [2]: 48.5 µM (active)
- Potency [9]: inactive
- Potency [4]: inactive
- Potency [8]: inactive
- Potency [7]: inactive

SMILES: CCc1cccc(C)c1N(C(=O)CCl)[C@@H](C)COC
- Potency [5]: inactive
- Potency [1]: inactive
- Potency [2]: inactive
- Potency [3]: inactive
- Potency [8]: inactive
- Potency [7]: inactive

SMILES: Oc1ccc([C@H]2CNCc3c2ccc(O)c3O)cc1O
- Potency [5]: inactive
- Potency [2]: inactive
- Potency [3]: inactive
- Potency [4]: inactive

SMILES: Cc1cc2c3c(c1)C(c1ccccc1)=N[C@@H](NC(=O)c1ccncc1)C(=O)N3CC2
- Potency [5]: inactive
- Potency [6]: inactive
- Potency [1]: inactive
- Potency [2]: inactive
- Potency [8]: inactive
- Potency [7]: inactive

SMILES: CO/N=C(/C1=NOCCO1)c1ccccc1Oc1ncnc(Oc2ccccc2Cl)c1F
- Potency [1]: 15.3 µM (active)
- Potency [2]: 21.7 µM (active)
- Potency [3]: inactive
- Potency [4]: inactive

SMILES: O=C1C[C@@H]2OCC=C3CN4CC[C@]56c7ccccc7N1[C@H]5[C@H]2[C@H]3C[C@H]46
- Potency [1]: inactive
- Potency [2]: inactive
- Potency [3]: inactive
- Potency [8]: inactive
- Potency [7]: inactive

SMILES: CCCCN(CCCC)C(=S)[S-].CCCCN(CCCC)C(=S)[S-].[Ni+2]
- Potency [1]: inactive
- Potency [2]: inactive
- Potency [3]: inactive
- Potency [4]: inactive

SMILES: O=[N+]([O-])[O-].[Tl+]
- Potency [1]: inactive
- Potency [2]: 0.346 µM (active)
- Potency [3]: inactive
- Potency [8]: inactive
- Potency [7]: inactive

SMILES: C[N+]1(C)[C@@H]2CC[C@H]1CC(OC(=O)C(CO)c1ccccc1)C2 (stereo partly specified)
- Potency [5]: inactive
- Potency [6]: inactive
- Potency [1]: inactive
- Potency [2]: inactive
- Potency [3]: inactive
- Potency [8]: inactive
- Potency [7]: inactive

SMILES: Oc1cc(Cl)cc(Cl)c1
- Potency [1]: inactive
- Potency [2]: inactive
- Potency [3]: inactive
- Potency [4]: inactive

SMILES: CC(=O)[O-].CC(=O)[O-].CC(=O)[O-].[Cr+3]
- Potency [1]: inactive
- Potency [2]: inactive
- Potency [3]: inactive

SMILES: CN1C2CCC(C)(C)C1CC(OC(=O)C(O)(c1cccs1)c1cccs1)C2 (stereo unspecified)
- Potency [1]: inactive
- Potency [2]: inactive
- Potency [3]: inactive
- Potency [4]: inactive
- Potency [7]: inactive

SMILES: COP(=S)(OC)Oc1ccc([N+](=O)[O-])c(C)c1
- Potency [5]: inactive
- Potency [1]: inactive
- Potency [3]: inactive
- Potency [7]: inactive

SMILES: O=c1c2ccccc2c(=O)c2c1cc(Cl)c1[nH]c3c([nH]c12)c(Cl)cc1c(=O)c2ccccc2c(=O)c13
- Potency [1]: inactive
- Potency [2]: inactive
- Potency [3]: inactive
- Potency [4]: inactive
- Potency [8]: inactive
- Potency [7]: inactive

SMILES: CC(C)NCC(O)c1ccccc1Cl (stereo unspecified)
- Potency [1]: inactive
- Potency [2]: inactive
- Potency [9]: inactive
- Potency [3]: inactive
- Potency [4]: inactive

SMILES: C[C@@H]1CC2=CC(=O)CC[C@@H]2[C@H]2CC[C@@]3(C)[C@@H](CC[C@]3(C)O)[C@@H]21
- Potency [1]: inactive
- Potency [2]: inactive

SMILES: c1cc[n+]2c(c1)-c1cccc[n+]1CC2
- Potency [1]: inactive
- Potency [2]: inactive
- Potency [3]: inactive
- Potency [4]: inactive
- Potency [8]: inactive
- Potency [7]: inactive

SMILES: CN1CCc2cc3c(cc2C1O)OCO3 (stereo unspecified)
- Potency [2]: inactive

SMILES: N#Cc1c[nH]cc1-c1cccc2c1OC(F)(F)O2
- Potency [2]: 21.7 µM (active)
- Potency [4]: inactive
- Potency [8]: inactive
- Potency [7]: inactive

SMILES: CCCC[N+]1(C)CCCC1 (tested in a mixture with another compound)
- Potency [1]: inactive
- Potency [2]: inactive
- Potency [3]: inactive
